Laboratory results as given in PubChem BioAssay (EPA / NIEHS).
“And” between values parts separate entries of the source, which are not always exact repeats. Equal values may be shown once. Inconclusive results are not listed. The source made the active and inactive calls. The calls were made as follows: active = hit-call score of the fitted dose curve at least 0.9, where 1 is the maximum; inconclusive = response in the unintended direction; inactive = score below 0.9.

How the values were obtained:
[1] = target: rat Glutamate, AMPA Site (AMPA), Gria1 (gene 50592) (UniProt P19490); assay: NVS_LGIC_rAMPA: NovaScreen (NVS) Ligand-Gated Ion Channel Assay for rat Glutamate, AMPA Site (AMPA) (AID 2283324)
In short: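 Screening at 25 uM in duplicate preceded concentration series reaching 50 uM for qualifying compounds. Radioligand displacement on rat forebrain membranes, 1 h, filter-based scintillation readout; reduced binding relative to DMSO.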

[2] = target: rat Neurokinin-3 Receptor (NK3), Tacr3 (gene 24808) (UniProt P16177); assay: NVS_GPCR_rNK3: NovaScreen (NVS) G Protein-Coupled Receptor Assay for rat Neurokinin-3 Receptor (NK3) (AID 2283310)
In short: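 Filter-based radioligand displacement on rat cortex membrane preparations, read by scintillation 2 h post-dose. Chemicals first tested in duplicate at 25 uM; actives followed up in concentration series with a 50 uM maximum.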

[3] = target: rat Opioid Receptor, Non-selective Binding, Oprm1 (gene 25601) (UniProt P33535); assay: NVS_GPCR_rOpiate_NonSelective: NovaScreen (NVS) G Protein-Coupled Receptor Assay for rat Opioid Receptor, Non-selective Binding (AID 2283318)
In short: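 Filter-based radioligand displacement using rat forebrain membrane preparations, measured 1.5 h post-dosing. Single-concentration duplicate screen at 25 uM, follow-up in concentration series; activity taken as signal loss relative to DMSO.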

[4] = NVS_IC_rCaDHPRCh_L: NovaScreen (NVS) Ion Channel Assay for rat Calcium Channel, Type L, Dihydropyridine Site (CaDHPRCh_L) (AID 2283320)
In short: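 Rat cortex membrane preparation; dihydropyridine-site radioligand displacement read 1 h post-dose by filtration and scintillation. Primary single-point screen 25 uM in duplicate, then concentration series to 50 uM maximum; DMSO as negative control.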

[5] = target: Sodium channel protein type 1 subunit alpha (Rattus norvegicus) (UniProt P04774); assay: NVS_IC_rNaCh_site2: NovaScreen (NVS) Ion Channel Assay for rat Sodium Channel, Site 2 (NaCh) (AID 2283322);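 also: hit means loss of radioligand binding signal relative to DMSO so AC50 marks displacement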
In short: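 Initial duplicate single-point testing at 25 uM, followed by concentration-response runs for actives. Binding of radioligand to rat forebrain membranes quantified after 1 h via filter-based radiodetection.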

[6] = target: human Androgen Receptor (AR), AR (gene 367) (UniProt P10275); assay: NVS_NR_hAR: NovaScreen (NVS) Nuclear Receptor Binding Assay for human Androgen Receptor (AR) (AID 2283332)
In short: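 Actives from a duplicate 25 uM single-point screen went on to concentration series. Read-out after 20 h was scintillation counting of displaced radioligand in LnCAP extract, with DMSO as baseline.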

[7] = target: rat Glutamate Metabotropic Receptor 5 (MGluR5), Grm5 (gene 24418) (UniProt P31424); assay: NVS_GPCR_rmMGluR5: NovaScreen (NVS) G Protein-Coupled Receptor Assay for rat Glutamate Metabotropic Receptor 5 (MGluR5) (AID 2283307)
In short: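 Compounds first screened in duplicate at 25 uM, then in concentration series up to 50 uM if over threshold. Radioligand displacement on rat whole-brain membranes, filtration and scintillation counting after 1.5 h; binding loss relative to DMSO.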

[8] = target: rat Glutamate, NMDA Agonist Site (GluNMDA), Grin1 (gene 24408) (UniProt P35439); assay: NVS_LGIC_rGluNMDA_Agonist: NovaScreen (NVS) Ligand-Gated Ion Channel Assay for rat Glutamate, NMDA Agonist Site (GluNMDA) (AID 2283327)
In short: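 Radioligand displacement at the agonist site on rat forebrain membrane preparations, read by filter scintillation after 1 h. Chemicals were first run at 25 uM in duplicate; those passing threshold were titrated to a 50 uM maximum.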

[9] = target: rat Thyrotropin Releasing Hormone Receptor (TRH), Trhr (gene 25570) (UniProt Q01717); assay: NVS_GPCR_rTRH: NovaScreen (NVS) G Protein-Coupled Receptor Assay for rat Thyrotropin Releasing Hormone Receptor (TRH) (AID 2283329);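 also: hit means lower bound tracer signal versus DMSO baseline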
In short: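 Rat forebrain membranes; radioligand displacement at TRH receptor by filter-based scintillation counting, read 4 h after dosing. Duplicate single-point screen at 25 uM, actives rerun in concentration series; loss of signal relative to DMSO.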

[10] = target: rat Neonicotinoid receptor (NNR), Chrna7 (gene 25302) (UniProt Q05941); assay: NVS_LGIC_rNNR_BungSens: NovaScreen (NVS) Ligand-Gated Ion Channel Assay for rat Neonicotinoid receptor (NNR) (AID 2283315)
In short: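 Rat cortical membrane preparation incubated 2.5 h with tritiated or iodinated radioligand and test chemical. Bound radioactivity was filtered and counted by scintillation, and displacement was analysed against DMSO.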

[11] = target: Adra2b (gene 24174) (UniProt P19328); assay: NVS_GPCR_rmAdra2B: NovaScreen (NVS) G Protein-Coupled Receptor Assay for hybird cells Adrenergic, Alpha 2B Receptor (Adra2B) (AID 2283306)
In short: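 Compounds screened first at 25 uM in duplicate, with actives followed up in concentration-response; specific radioligand displacement from hybrid neuroglioma/blastoma cell membrane preparations measured by filter scintillation counting after 1 h, normalized to DMSO.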

[12] = target: rat Vasopressin 1 Receptor (V1), Avpr1a (gene 25107) (UniProt P30560); assay: NVS_GPCR_rV1: NovaScreen (NVS) G Protein-Coupled Receptor Assay for rat Vasopressin 1 Receptor (V1) (AID 2283316)
In short: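 Concentration-response up to 50 uM for chemicals passing a threshold such as 30% inhibition in an initial duplicate 25 uM screen. Displacement of radioligand from rat liver membranes measured after 1.5 h by filtration and scintillation.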

[13] = target: rat Opioid Receptor, Non-selective Sodium (Na+) Binding, Oprm1 (gene 25601) (UniProt P33535); assay: NVS_GPCR_rOpiate_NonSelectiveNa: NovaScreen (NVS) G Protein-Coupled Receptor Assay for rat Opioid Receptor, Non-selective Sodium (Na+) Binding (AID 2283311)
In short: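 Filtration radioligand binding on rat forebrain membrane preparations, read 1.5 h after dosing. Single-concentration 25 µM primary screen in duplicate, followed by singleton concentration series to 50 µM max for actives; DMSO baseline.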

[14] = target: rat Somatostatin Receptor (SST), Sstr1 (gene 25033) (UniProt P28646); assay: NVS_GPCR_rSST: NovaScreen (NVS) G Protein-Coupled Receptor Assay for rat Somatostatin Receptor (SST) (AID 2283314)
In short: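 Single-concentration duplicate screen (25 uM), then concentration-response up to 50 uM for chemicals passing a threshold such as 30% inhibition. Membranes came from rat forebrain. Binding was measured 1 h post-dose by filter radiodetection and scintillation, relative to DMSO.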

[15] = target: human Serotonin, 5-Hydroxytryptamine Receptor 3 (5HT3), HTR3A (gene 3359) (UniProt P46098); assay: NVS_LGIC_h5HT3: NovaScreen (NVS) Ligand-Gated Ion Channel Assay for human Serotonin, 5-Hydroxytryptamine Receptor 3 (5HT3) (AID 2283325)
In short: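 Initially tested at 25 uM in duplicate, then up to 50 uM in concentration-response for actives, compounds competed with a radioligand for HEK293-derived human 5-HT3 receptor. Bound counts were measured by filtration and scintillation at 1 h; loss of signal versus DMSO.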

rat Opioid Receptor, Non-selective Binding, Oprm1 (gene 25601), sequence (P33535 whole entry, looked up): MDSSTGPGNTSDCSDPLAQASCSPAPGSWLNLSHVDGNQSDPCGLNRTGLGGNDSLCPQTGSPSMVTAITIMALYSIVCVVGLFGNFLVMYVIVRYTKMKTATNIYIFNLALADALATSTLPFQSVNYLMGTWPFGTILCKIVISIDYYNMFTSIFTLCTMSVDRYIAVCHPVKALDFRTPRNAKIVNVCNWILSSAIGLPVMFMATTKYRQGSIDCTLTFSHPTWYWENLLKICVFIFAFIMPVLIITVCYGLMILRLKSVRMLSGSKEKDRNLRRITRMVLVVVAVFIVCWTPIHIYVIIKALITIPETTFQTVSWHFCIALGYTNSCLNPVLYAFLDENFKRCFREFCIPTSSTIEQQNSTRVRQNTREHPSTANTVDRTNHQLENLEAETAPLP
Adra2b (gene 24174), sequence (P19328 whole entry, looked up): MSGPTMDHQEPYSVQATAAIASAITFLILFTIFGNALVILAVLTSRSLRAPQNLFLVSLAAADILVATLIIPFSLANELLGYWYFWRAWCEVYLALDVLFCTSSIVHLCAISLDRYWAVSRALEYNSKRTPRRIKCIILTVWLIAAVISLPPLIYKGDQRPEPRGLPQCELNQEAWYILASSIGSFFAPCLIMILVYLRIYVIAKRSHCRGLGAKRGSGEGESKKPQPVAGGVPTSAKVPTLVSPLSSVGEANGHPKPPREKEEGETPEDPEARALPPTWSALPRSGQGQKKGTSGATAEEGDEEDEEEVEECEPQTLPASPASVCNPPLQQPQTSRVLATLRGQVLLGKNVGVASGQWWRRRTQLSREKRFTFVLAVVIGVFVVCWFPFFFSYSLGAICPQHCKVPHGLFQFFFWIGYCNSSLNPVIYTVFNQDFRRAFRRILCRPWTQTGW
rat Thyrotropin Releasing Hormone Receptor (TRH), Trhr (gene 25570), sequence (Q01717 whole entry, looked up): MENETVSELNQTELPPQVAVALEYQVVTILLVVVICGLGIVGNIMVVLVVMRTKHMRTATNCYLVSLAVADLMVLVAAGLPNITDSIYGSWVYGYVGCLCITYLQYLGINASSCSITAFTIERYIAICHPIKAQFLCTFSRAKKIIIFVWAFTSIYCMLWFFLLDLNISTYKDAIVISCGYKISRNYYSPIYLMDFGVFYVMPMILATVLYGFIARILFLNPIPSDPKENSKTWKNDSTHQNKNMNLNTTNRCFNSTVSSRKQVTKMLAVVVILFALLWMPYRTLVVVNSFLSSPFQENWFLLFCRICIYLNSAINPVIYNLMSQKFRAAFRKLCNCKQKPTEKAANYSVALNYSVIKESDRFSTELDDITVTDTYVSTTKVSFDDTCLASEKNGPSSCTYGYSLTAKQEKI
human Androgen Receptor (AR), AR (gene 367), sequence (P10275 whole entry, looked up): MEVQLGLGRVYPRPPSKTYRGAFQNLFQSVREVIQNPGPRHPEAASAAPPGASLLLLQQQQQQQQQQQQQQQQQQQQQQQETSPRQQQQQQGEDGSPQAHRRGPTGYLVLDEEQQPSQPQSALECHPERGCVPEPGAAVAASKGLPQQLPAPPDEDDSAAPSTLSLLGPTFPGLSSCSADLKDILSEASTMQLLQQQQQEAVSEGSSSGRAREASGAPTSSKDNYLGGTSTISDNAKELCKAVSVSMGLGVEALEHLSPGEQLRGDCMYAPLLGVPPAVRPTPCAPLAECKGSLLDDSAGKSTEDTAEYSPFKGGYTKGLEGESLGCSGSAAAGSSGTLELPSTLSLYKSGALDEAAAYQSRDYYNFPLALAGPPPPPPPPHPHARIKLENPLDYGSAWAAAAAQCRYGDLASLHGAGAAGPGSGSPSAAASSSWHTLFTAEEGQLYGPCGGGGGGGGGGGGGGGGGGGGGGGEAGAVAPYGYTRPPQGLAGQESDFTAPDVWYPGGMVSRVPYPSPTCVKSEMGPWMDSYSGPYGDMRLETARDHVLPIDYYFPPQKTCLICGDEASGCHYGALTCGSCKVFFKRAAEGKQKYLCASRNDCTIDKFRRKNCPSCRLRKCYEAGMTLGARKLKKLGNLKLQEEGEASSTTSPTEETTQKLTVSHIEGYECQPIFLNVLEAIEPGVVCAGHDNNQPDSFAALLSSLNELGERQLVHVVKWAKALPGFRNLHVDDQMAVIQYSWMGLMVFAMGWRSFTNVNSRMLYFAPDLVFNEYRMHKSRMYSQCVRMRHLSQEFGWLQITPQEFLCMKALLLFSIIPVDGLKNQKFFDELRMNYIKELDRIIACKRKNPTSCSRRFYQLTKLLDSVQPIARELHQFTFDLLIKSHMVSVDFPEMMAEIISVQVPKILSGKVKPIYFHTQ
rat Glutamate, AMPA Site (AMPA), Gria1 (gene 50592), sequence (P19490 whole entry, looked up): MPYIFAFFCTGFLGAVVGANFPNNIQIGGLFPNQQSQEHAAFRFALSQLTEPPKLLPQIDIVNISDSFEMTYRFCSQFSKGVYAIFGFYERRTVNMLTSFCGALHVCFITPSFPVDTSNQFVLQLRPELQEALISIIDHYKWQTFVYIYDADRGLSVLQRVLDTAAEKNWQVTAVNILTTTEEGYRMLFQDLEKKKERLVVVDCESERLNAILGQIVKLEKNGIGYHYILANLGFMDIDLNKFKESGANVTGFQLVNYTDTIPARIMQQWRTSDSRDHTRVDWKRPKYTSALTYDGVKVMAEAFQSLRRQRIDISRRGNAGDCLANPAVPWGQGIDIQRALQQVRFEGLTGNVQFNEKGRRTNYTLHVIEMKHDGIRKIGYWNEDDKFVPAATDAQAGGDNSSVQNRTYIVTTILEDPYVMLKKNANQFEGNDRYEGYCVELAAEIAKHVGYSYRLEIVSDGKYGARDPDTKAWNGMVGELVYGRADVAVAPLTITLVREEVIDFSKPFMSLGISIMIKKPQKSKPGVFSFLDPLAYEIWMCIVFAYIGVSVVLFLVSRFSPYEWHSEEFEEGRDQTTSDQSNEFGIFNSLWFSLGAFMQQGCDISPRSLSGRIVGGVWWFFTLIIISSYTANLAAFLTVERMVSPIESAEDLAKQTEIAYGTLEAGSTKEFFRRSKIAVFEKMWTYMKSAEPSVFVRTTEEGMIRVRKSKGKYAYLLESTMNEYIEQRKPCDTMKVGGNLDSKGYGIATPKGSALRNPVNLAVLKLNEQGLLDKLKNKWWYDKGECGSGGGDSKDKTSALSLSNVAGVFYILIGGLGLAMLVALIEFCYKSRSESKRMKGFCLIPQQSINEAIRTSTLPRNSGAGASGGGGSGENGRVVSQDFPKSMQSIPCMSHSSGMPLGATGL
rat Opioid Receptor, Non-selective Sodium (Na+) Binding, Oprm1 (gene 25601), sequence (P33535 whole entry, looked up): as the sequence (P33535 whole entry, looked up) above
rat Glutamate Metabotropic Receptor 5 (MGluR5), Grm5 (gene 24418), sequence (P31424 whole entry, looked up): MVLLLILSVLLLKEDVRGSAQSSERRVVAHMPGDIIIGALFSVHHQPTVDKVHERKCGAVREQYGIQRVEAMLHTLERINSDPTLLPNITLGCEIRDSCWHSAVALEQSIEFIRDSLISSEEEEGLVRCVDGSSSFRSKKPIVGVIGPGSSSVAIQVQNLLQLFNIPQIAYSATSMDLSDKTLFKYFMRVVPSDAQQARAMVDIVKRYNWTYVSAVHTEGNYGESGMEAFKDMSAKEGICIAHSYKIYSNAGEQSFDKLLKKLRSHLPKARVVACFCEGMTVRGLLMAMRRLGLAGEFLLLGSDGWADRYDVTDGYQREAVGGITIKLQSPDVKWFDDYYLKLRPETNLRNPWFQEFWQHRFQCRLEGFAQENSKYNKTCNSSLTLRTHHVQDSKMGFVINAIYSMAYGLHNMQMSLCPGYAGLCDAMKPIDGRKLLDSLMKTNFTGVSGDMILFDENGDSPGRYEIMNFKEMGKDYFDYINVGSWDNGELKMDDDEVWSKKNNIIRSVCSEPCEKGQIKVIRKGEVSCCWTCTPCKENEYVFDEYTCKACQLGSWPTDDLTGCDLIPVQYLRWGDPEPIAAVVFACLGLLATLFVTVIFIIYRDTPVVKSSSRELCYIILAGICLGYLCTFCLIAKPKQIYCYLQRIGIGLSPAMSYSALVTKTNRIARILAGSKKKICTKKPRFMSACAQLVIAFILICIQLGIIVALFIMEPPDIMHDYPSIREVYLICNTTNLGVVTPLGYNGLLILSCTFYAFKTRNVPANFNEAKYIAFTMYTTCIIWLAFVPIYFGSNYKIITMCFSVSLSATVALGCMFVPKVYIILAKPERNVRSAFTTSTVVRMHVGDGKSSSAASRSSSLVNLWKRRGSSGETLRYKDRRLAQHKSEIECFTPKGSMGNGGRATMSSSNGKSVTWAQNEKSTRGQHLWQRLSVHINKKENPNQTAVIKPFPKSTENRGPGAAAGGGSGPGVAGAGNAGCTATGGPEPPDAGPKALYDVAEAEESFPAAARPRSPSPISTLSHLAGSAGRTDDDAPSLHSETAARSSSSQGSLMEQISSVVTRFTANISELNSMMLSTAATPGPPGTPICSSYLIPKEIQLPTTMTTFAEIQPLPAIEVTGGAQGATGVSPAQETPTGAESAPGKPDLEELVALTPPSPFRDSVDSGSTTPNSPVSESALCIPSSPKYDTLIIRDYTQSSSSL
rat Vasopressin 1 Receptor (V1), Avpr1a (gene 25107), sequence (P30560 whole entry, looked up): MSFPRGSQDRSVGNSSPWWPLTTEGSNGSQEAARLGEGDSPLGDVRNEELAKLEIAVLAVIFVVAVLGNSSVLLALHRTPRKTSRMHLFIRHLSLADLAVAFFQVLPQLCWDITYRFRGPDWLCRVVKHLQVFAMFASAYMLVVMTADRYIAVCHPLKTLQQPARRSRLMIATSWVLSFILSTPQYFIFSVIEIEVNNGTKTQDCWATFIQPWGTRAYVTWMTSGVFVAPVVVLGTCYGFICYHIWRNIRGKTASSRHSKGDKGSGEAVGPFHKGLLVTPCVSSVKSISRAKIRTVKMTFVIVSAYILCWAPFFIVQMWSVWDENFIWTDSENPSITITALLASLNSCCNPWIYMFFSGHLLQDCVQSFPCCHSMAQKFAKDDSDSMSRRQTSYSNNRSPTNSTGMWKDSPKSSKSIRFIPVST

**Q.** With `Cc1cc(CCN2CCN(c3nsc4ccccc34)CC2)cc2c1NC(=O)CC2(C)C` as the compound, how does the outcome [1] read?
**A.** The outcome was “inactive”.

**Q.** Which outcome [2] does the source give for `Cc1oc(-c2ccccc2)nc1CCOc1ccc(C[C@H](Nc2ccccc2C(=O)c2ccccc2)C(=O)O)cc1` here?
**A.** Its outcome is “inactive”.

**Q.** What about the outcome [3] of the same compound?
**A.** Its outcome is “inactive”.

**Q.** And the AC50 [4]?
**A.** The AC50 was 25 µM (active).

**Q.** What about the AC50 [5] of the same compound?
**A.** The AC50 was 25 µM (active).

**Q.** What about the AC50 [6] of the same compound?
**A.** Its AC50 is 1.92 µM (active).

**Q.** With `OC1CCCCC1` as the compound, how does the outcome [7] read?
**A.** Its outcome is “inactive”.

**Q.** And the outcome [5]?
**A.** Its outcome is “inactive”.

**Q.** Which outcome [1] does the source give for `Cc1cc(C)c(O)c(C)c1` here?
**A.** The outcome was “inactive”.

**Q.** And the outcome [8]?
**A.** Its outcome is “inactive”.

**Q.** Which AC50 [5] does the source give for `CCC(=C(c1ccc(O)cc1)c1ccc(OCCN(C)C)cc1)c1ccccc1` here?
**A.** The AC50 was 4.03 µM (active).

**Q.** What about the AC50 [6] of the same compound?
**A.** Its AC50 is 8.62 nM (active) and 653 nM (active).

**Q.** Which outcome [1] does the source give for `CN1CCN(c2ccccc2/C=C2\SCCN(c3ccc(Cl)c(Cl)c3)C2=O)CC1` here?
**A.** The outcome was “inactive”.

**Q.** With `C#C[C@]1(O)CC[C@H]2[C@@H]3CCC4=CC(=O)CC[C@@H]4[C@H]3CC[C@@]21C` as the compound, how does the outcome [9] read?
**A.** Its outcome is “inactive”.

**Q.** For `CCC(C)(C)C1CCC(O)CC1` (stereo not drawn), which outcome [10] is on record?
**A.** Its outcome is “inactive”.

**Q.** For `COCC(C)OCC(C)O` (stereo not drawn), which outcome [3] is on record?
**A.** The outcome was “inactive”.

**Q.** Which outcome [3] does the source give for `c1ccc2c(c1)Cc1ccccc1-2` here?
**A.** Its outcome is “inactive”.

**Q.** What does the source list for `CCCOc1sc(C(=O)N2CCC(c3cc(CN)ccc3F)CC2)c(C)c1Br`?
**A.** AC50 [11]: 6.34 µM (active); AC50 [12]: 23.2 µM (active); AC50 [3]: 11 µM (active); AC50 [4]: 14.7 µM (active); AC50 [5]: 1.01 µM (active)

**Q.** With `O=C(O)Cc1cc(I)c(Oc2cc(I)c(O)c(I)c2)c(I)c1` as the compound, how does the outcome [13] read?
**A.** Its outcome is “inactive”.

**Q.** What about the outcome [3] of the same compound?
**A.** The outcome was “inactive”.

**Q.** What about the outcome [5] of the same compound?
**A.** The outcome was “inactive”.

**Q.** For `CCCOC(=O)c1ccc(O)cc1`, which AC50 [5] is on record?
**A.** Its AC50 is 31.2 µM (active).

**Q.** For `Cc1ccc(S(=O)(=O)O)c(C)c1`, which outcome [9] is on record?
**A.** Its outcome is “inactive”.

**Q.** For `CC(=O)CC(C)(C)O`, which outcome [3] is on record?
**A.** The outcome was “inactive”.

**Q.** And the outcome [9]?
**A.** The outcome was “inactive”.

**Q.** With `CC#C[C@]1(O)CC[C@H]2[C@@H]3CCC4=CC(=O)CCC4=C3[C@@H](c3ccc(N(C)C)cc3)C[C@@]21C` as the compound, how does the AC50 [11] read?
**A.** Its AC50 is 6.9 µM (active).

**Q.** What about the outcome [7] of the same compound?
**A.** Its outcome is “inactive”.

**Q.** And the outcome [2]?
**A.** The outcome was “inactive”.

**Q.** What about the AC50 [13] of the same compound?
**A.** Its AC50 is 2.59 µM (active).

**Q.** And the outcome [10]?
**A.** The outcome was “inactive”.

**Q.** What about the outcome [12] of the same compound?
**A.** Its outcome is “inactive”.

**Q.** What about the AC50 [3] of the same compound?
**A.** Its AC50 is 0.404 µM (active).

**Q.** What about the AC50 [5] of the same compound?
**A.** The AC50 was 6.71 µM (active).

**Q.** Which results are given for `NC(=O)N(O)[C@@H]1C=C[C@H](Oc2cccc(Oc3ccc(F)cc3)c2)C1`?
**A.** outcome [11]: inactive; outcome [14]: inactive; outcome [3]: inactive; outcome [5]: inactive; outcome [1]: inactive; outcome [15]: inactive
